According to PubChem BioAssay (NCI):
Several values for one entry are separate records, joined by “and”; a condition that tells them apart may be missing. Equal values may be shown once. The panel holds about 79,000 compounds, 15% with a hit somewhere; the sample as a whole holds those more often. More than one record can exist for a structure, and the calls need not agree. Activity calls are given as the source filed them. Cut-off read from the data, not from the text of the source: active = growth inhibition above about 70%; inactive = the rest.

What was measured:
[1] = NCI Yeast Anticancer Drug Screen. Data for the rad14 strain (AID 159);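 note: 0% = growth of vehicle-treated control cultures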; conditions: S. cerevisiae rad14 strain growth inhibition, stronger effect = higher value
Method in brief: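 Growth inhibition vs vehicle controls; genetically altered yeast strain (DNA damage repair defect) treated with test compounds.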

[2] = NCI Yeast Anticancer Drug Screen. Data for the cln2 rad14 strain (AID 165);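 note: 0% = growth equal to vehicle treated cultures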; conditions: S. cerevisiae cln2 rad14 strain, stronger effect = higher value
Method in brief: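 Test compounds were added to cln2 rad14 yeast cultures; inhibition of growth was then determined by comparison with vehicle treatment.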

[3] = NCI Yeast Anticancer Drug Screen. Data for the bub3 strain (AID 167); conditions: S. cerevisiae bub3 mutant strain, stronger effect = higher value
Method in brief: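 Readout: yeast growth inhibition, expressed relative to vehicle-only wells. The test organism is a mutant strain from a panel with lesions in DNA repair or checkpoint genes.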

[4] = NCI Yeast Anticancer Drug Screen. Data for the wt2 strain (AID 169);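 note: 0% = growth of vehicle-treated yeast cultures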; conditions: S. cerevisiae wt2 strain growth inhibition, stronger effect = higher value
Method in brief: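 The panel's yeast strains carry defined changes in DNA repair or cell cycle genes. Each strain is grown with compound, and growth loss is scored relative to vehicle.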

[5] = NCI Yeast Anticancer Drug Screen. Data for the mlh1 strain (AID 171);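 note: 0% = growth of vehicle-treated control cultures of the same strain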; conditions: S. cerevisiae mlh1 strain growth inhibition, stronger effect = higher value
Method in brief: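 Inhibition values reflect reduced yeast growth in the presence of compound, referenced to vehicle controls, using a strain chosen for its alteration in DNA repair or cell cycle control.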

[6] = NCI Yeast Anticancer Drug Screen. Data for the sgs1 strain (AID 173);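 note: 0% = growth of vehicle-only control cultures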; conditions: S. cerevisiae sgs1 mutant, stronger effect = higher value
Method in brief: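 Vehicle-treated cultures served as reference for growth inhibition of a yeast strain altered in DNA damage repair or cell cycle control after compound exposure.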

[7] = NCI Yeast Anticancer Drug Screen. Data for the mlh1 rad18 strain (AID 175); conditions: S. cerevisiae mlh1 rad18 strain growth inhibition, stronger effect = higher value
Method in brief: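 Inhibition values reflect reduced growth of mutant yeast versus vehicle-treated controls following compound exposure; the mutations affect DNA damage repair.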

[8] = NCI Yeast Anticancer Drug Screen. Data for the rad18 strain (AID 177); conditions: S. cerevisiae rad18 mutant growth inhibition, stronger effect = higher value
Method in brief: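 Steps: expose repair-mutant yeast to compound; measure growth; express as inhibition relative to vehicle control.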

[9] = NCI Yeast Anticancer Drug Screen. Data for the rad52 strain (AID 147);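 note: 0% = growth of vehicle-treated control cultures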; conditions: S. cerevisiae rad52 mutant growth inhibition, stronger effect = higher value
Method in brief: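 Inhibition of yeast growth, referenced to vehicle controls, was the measured output for a strain with defective DNA damage repair.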

[10] = NCI Yeast Anticancer Drug Screen. Data for the wt1 strain (AID 149);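 note: 0% = growth of vehicle-treated wt1 cultures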; conditions: S. cerevisiae wt1 strain (SPY 50644) growth inhibition, stronger effect = higher value
Method in brief: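 Growth inhibition read against vehicle controls after compound exposure of the wt1 yeast strain.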

[11] = NCI Yeast Anticancer Drug Screen. Data for the rad50EPP+ strain (AID 151);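 note: 0% = growth of vehicle-treated control cultures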; conditions: S. cerevisiae rad50 mutant strain, stronger effect = higher value
Method in brief: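 Genetically defined yeast (rad50EPP+, DNA damage repair alteration) is grown with compound, and inhibition of growth is expressed relative to vehicle-treated controls.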

[12] = NCI Yeast Anticancer Drug Screen. Data for the mgt1 strain (AID 153); conditions: S. cerevisiae mgt1 mutant growth inhibition, stronger effect = higher value
Method in brief: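 In the mgt1 strain, test compounds were added and growth inhibition was determined relative to vehicle-treated controls.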

[13] = NCI Yeast Anticancer Drug Screen. Data for the rad50 strain (AID 155);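 note: 0% = growth of vehicle-only cultures of the same strain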; conditions: S. cerevisiae rad50 strain growth inhibition, stronger effect = higher value
Method in brief: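 Readout: growth inhibition relative to vehicle-treated cultures. Compound exposure was carried out in a genetically defined yeast strain deficient in DNA damage repair.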

[14] = NCI Yeast Anticancer Drug Screen. Data for the mec2-1 strain (AID 157); conditions: S. cerevisiae mec2-1 strain, stronger effect = higher value
Method in brief: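 Each compound was tested on mec2-1 yeast, a strain altered in DNA damage repair or cell cycle control. Growth inhibition is reported relative to vehicle.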

[15] = NCI Yeast Anticancer Drug Screen. Data for the CLN2oe strain (AID 163);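 note: 0% = growth of vehicle-only control cultures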; conditions: S. cerevisiae CLN2oe strain, stronger effect = higher value
Method in brief: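 First, the altered yeast strain was treated with each compound; second, its growth was measured; finally, inhibition was derived by comparison with vehicle controls.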

[16] = NCI Yeast Anticancer Drug Screen. Data for the sgs1 mgt1 strain (AID 161);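 note: 0% = growth of cultures given vehicle only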; conditions: S. cerevisiae sgs1 mgt1 strain, stronger effect = higher value
Method in brief: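 Genetically altered yeast, compound exposure, growth inhibition relative to vehicle.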

[17] = at 5.0 µM (retest, dose inferred, filed as 0.5)
[18] = at 50.0 µM (retest, dose inferred, filed as 5.0)

Measured: growth inhibition

O=C1Nc2ccc(Br)cc2C1=Nc1ccc2c(c1)OCO2
inactive: [1]; at 11.0 µM -32% | [1]; at 33.0 µM -21% | [1]; at 100.0 µM -33% | [2]; [17] 32% | [2]; [18] 26% | [2]; at 50.0 µM 7.55% | [3]; at 1.2 µM -26% | [3]; at 3.7 µM -22% | [3]; [17] 30% | [3]; at 11.0 µM -17% | [3]; at 33.0 µM 2% | [3]; at 50.0 µM 52.5% | [4]; at 1.2 µM 0% | [4]; at 3.7 µM -21% | [4]; at 11.0 µM -22% | [4]; at 33.0 µM -34% | [4]; at 100.0 µM -27% | [5]; at 1.2 µM -8% | [5]; at 3.7 µM -13% | [5]; at 11.0 µM -24% | [5]; at 33.0 µM -30% | [5]; at 100.0 µM -27% | [6]; at 1.2 µM -31% | [6]; at 3.7 µM -21% | [6]; at 11.0 µM -30% | [6]; at 33.0 µM -37% | [6]; at 100.0 µM -27% | [7]; [17] 33% | [7]; [18] 54% | [7]; at 50.0 µM 6.7% | [8]; at 1.2 µM -36% | [8]; at 3.7 µM -34% | [8]; at 11.0 µM -42% | [8]; at 33.0 µM -44% | [8]; at 100.0 µM -29%
active: [3]; [18] 73% | [3]; at 100.0 µM 86%

COc1ccc(/C=C/C(=O)c2ccccc2)cc1OC
67.5% (inactive) and 83.8% (active): [3]; at 50.0 µM
54% (inactive) and 84% (active): [14]; at 50.0 µM
active: [9]; at 100.0 µM 95% | [10]; at 100.0 µM 92% | [11]; at 100.0 µM 75% | [12]; at 100.0 µM 96% | [13]; at 100.0 µM 96% | [14]; at 100.0 µM 95% | [1]; at 100.0 µM 92% | [15]; at 100.0 µM 97% | [3]; [18] 88% | [3]; at 100.0 µM 95% | [4]; at 100.0 µM 95% | [5]; at 100.0 µM 95% | [6]; at 100.0 µM 96% | [7]; [18] 79% | [8]; at 33.0 µM 72% | [8]; at 100.0 µM 95%
6.55% (inactive) and 84.3% (active): [13]; at 50.0 µM
inactive: [9]; at 1.2 µM -42% | [9]; at 3.7 µM -42% | [9]; at 11.0 µM -30% | [9]; at 33.0 µM 19% | [10]; at 1.2 µM -2% | [10]; at 3.7 µM -15% | [10]; at 11.0 µM -2% | [10]; at 33.0 µM 28% | [11]; at 1.2 µM 16% | [11]; at 3.7 µM 11% | [11]; at 11.0 µM 28% | [11]; at 33.0 µM 27% | [12]; at 1.2 µM -3% | [12]; at 3.7 µM -30% | [12]; at 11.0 µM -24% | [12]; at 33.0 µM 55% | [13]; at 1.2 µM 12% | [13]; at 3.7 µM 1% | [13]; [17] 22% | [13]; at 11.0 µM -5% | [13]; at 33.0 µM 44% | [13]; [18] 48% | [14]; at 1.2 µM -6% | [14]; at 3.7 µM -12% | [14]; [17] -16% | [14]; at 11.0 µM -2% | [14]; at 33.0 µM 47% | [14]; [18] 59% | [1]; at 1.2 µM 3% | [1]; at 3.7 µM 5% | [1]; at 11.0 µM 14% | [1]; at 33.0 µM 46% | [15]; at 1.2 µM 12% | [15]; at 3.7 µM 3% | [15]; at 11.0 µM 19% | [15]; at 33.0 µM 37% | [3]; at 1.2 µM 4% | [3]; at 3.7 µM 14% | [3]; [17] 16% | [3]; at 11.0 µM -36% | [3]; at 33.0 µM 62% | [4]; at 1.2 µM -30% | [4]; at 3.7 µM -33% | [4]; at 11.0 µM -34% | [4]; at 33.0 µM 38% | [5]; at 1.2 µM 20% | [5]; at 3.7 µM 19% | [5]; at 11.0 µM 17% | [5]; at 33.0 µM 67% | [6]; at 1.2 µM -11% | [6]; at 3.7 µM -2% | [6]; at 11.0 µM 5% | [6]; at 33.0 µM 51% | [7]; [17] 3% | [8]; at 1.2 µM -12% | [8]; at 3.7 µM -20% | [8]; at 11.0 µM -8%
17.4% (inactive) and 76.2% (active): [7]; at 50.0 µM

Cc1ccc(NC(=O)/C(CC2N=c3c(ccc4c(O)c5ccccc5c(O)c34)=NC2O)=N/NC(C)(C)C)cc1 (configuration not stated)
inactive: [9]; at 1.2 µM 7% | [9]; at 3.7 µM 9% | [9]; at 11.0 µM 33% | [9]; at 33.0 µM 49% | [9]; at 100.0 µM 61% | [10]; at 1.2 µM -19% | [10]; at 3.7 µM 2% | [10]; at 11.0 µM -2% | [10]; at 33.0 µM 8% | [10]; at 100.0 µM -6% | [11]; at 1.2 µM 16% | [11]; at 3.7 µM 34% | [11]; at 11.0 µM 44% | [11]; at 33.0 µM 50% | [11]; at 100.0 µM 54% | [13]; at 1.2 µM 17% | [13]; at 3.7 µM 23% | [13]; [17] -3% | [13]; at 11.0 µM 30% | [13]; at 33.0 µM 54% | [13]; [18] 65% | [13]; at 100.0 µM 65% | [14]; at 1.2 µM 15% | [14]; at 3.7 µM 18% | [14]; [17] 13% | [14]; at 11.0 µM 38% | [14]; at 33.0 µM 44% | [14]; [18] 25% | [14]; at 50.0 µM 1.25% | [14]; at 100.0 µM 35% | [1]; at 1.2 µM 9% | [1]; at 3.7 µM -9% | [1]; at 11.0 µM -10% | [1]; at 33.0 µM 0% | [1]; at 100.0 µM 1% | [16]; [17] -7% | [16]; [18] 2% | [16]; at 50.0 µM -0.2% | [15]; at 1.2 µM -5% | [15]; at 3.7 µM -2% | [15]; at 11.0 µM 3% | [15]; at 33.0 µM 0% | [15]; at 100.0 µM 1% | [2]; [17] -25% | [2]; [18] -3% | [2]; at 50.0 µM -19.9% | [3]; at 1.2 µM -3% | [3]; at 3.7 µM -2% | [3]; [17] 3% | [3]; at 11.0 µM -1% | [3]; at 33.0 µM 1% | [3]; [18] 17% | [3]; at 50.0 µM 33.6% | [3]; at 100.0 µM -1% | [4]; at 1.2 µM 0% | [4]; at 3.7 µM 1% | [4]; at 11.0 µM 4% | [4]; at 33.0 µM 5% | [4]; at 100.0 µM 7% | [5]; at 1.2 µM 7% | [5]; at 3.7 µM 16% | [5]; at 11.0 µM 10% | [5]; at 33.0 µM 28% | [5]; at 100.0 µM 16% | [6]; at 1.2 µM 3% | [6]; at 3.7 µM 4% | [6]; at 11.0 µM 2% | [6]; at 33.0 µM 1% | [6]; at 100.0 µM 1% | [7]; [17] 3% | [7]; [18] 32% | [7]; at 50.0 µM 27.4% | [8]; at 1.2 µM -4% | [8]; at 3.7 µM 12% | [8]; at 11.0 µM 20% | [8]; at 33.0 µM 40% | [8]; at 100.0 µM 18%
active: [13]; at 50.0 µM 77.6%
